Most compounds without a hit are left out; they make up all but 7.9% or so of the library.
HT1080 IDH1KD tx – kills HT-1080 cells with IDH1 knockdown. HT-1080 IDH1 knockdown viability, ATP luminescence, 48 h. Potency, µM (top dose mostly 46.1 µM), without a hit: at the highest dose activity, negative = toxicity, hits mostly cytotoxic. 360,000 compounds, 2% hits;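 note: 0% = DMSO wells and -100% = cell-free medium wells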
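Using the IDH1-knockdown HT-1080 line run in the same batch and compound series as the NT line, viability after 48 h at 37 °C was determined by CellTiter-Glo luminescence and expressed as % activity.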
HT1080-NT tox – kills 2HG-producing HT-1080-NT fibrosarcoma cells; Potency, µM (titrated, usually from 46.1 µM), inactives show at the top dose activity, negative = less viability, most hits filed as cytotoxic; 360,000 compounds, 1.6% hits; HT-1080-NT fibrosarcoma viability, CellTiter-Glo ATP luminescence, 48 h;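 note: NT is the 2HG producing partner of a matched IDH1 knockdown line; 0% = DMSO-treated cells and -100% = media-only wells without cells; nearly all actives have a fitted effect of over 55% in size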
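Viability by CellTiter-Glo luminescence after 48 h compound exposure at 37C of HT-1080-NT cells (750/well, RPMI, 5% FBS). % activity scaled between DMSO wells and medium-only wells, then curve-fitted and categorized by curve class.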
MCF10A rereplic – DNA re-replication induction in MCF 10a cells. AID 624296. Potency, µM (titrated, usually from 46.1 µM), for inactives: top-dose activity, positive = re-replication, actives largely listed as activators. 350,000 compounds, 2.9% hits. MCF 10A DNA re-replication, Hoechst nuclear intensity, 48 h; note: % of control where 0% means no effect; nearly all actives have a fitted effect of over 50% in size
KB-V1 MDR tox – kills drug-selected multidrug resistant KB-V1 cells; KB-V1 MDR cells viability, CellTiter-Glo, 72 h; Potency, µM (titrated, usually from 46.1 µM), hits mostly cytotoxic; 400,000 compounds, 3.4% hits; AID 1347076; note: % is set by controls: 0 for no effect and ±100 for the full control effect; nearly all actives have a fitted effect of over 60% in size
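Compound-treated KB-V1 multidrug-resistant cells, 72 h, 37 degrees C; viability by CellTiter-Glo. Fitted qHTS curves give the values.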
KB-3-1 tox – kills parental KB-3-1 adenocarcinoma cells. Potency, µM (top dose mostly 46.1 µM), actives largely listed as cytotoxic. 400,000 compounds, 1.4% hits. KB-3-1 viability, CellTiter-Glo ATP luminescence, 72 h; note: % is set by controls: 0 for no effect and ±100 for the full control effect; nearly all actives have a fitted effect of over 60% in size
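Cytotoxicity in the drug-sensitive parental line KB-3-1 was scored as loss of CellTiter-Glo luminescence following 72 h incubation with compound. Values come from curve fitting of normalized concentration-response data.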
SW480 rerep – DNA re-replication induction in SW480 cells | Potency, µM (titrated, usually from 46.1 µM), for the others: top-dose re-replication activation, hits mostly activators | SW480 DNA re-replication, Hoechst DNA content imaging, 48 h | 340,000 compounds, 1.8% hits; note: % of control where 0% means no effect; nearly all actives have a fitted effect of over 55% in size
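DNA re-replication was detected as more nuclei of elevated Hoechst intensity after 48 hr exposure to compound (23 nL pinned per well of 250 cells).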
An asterisk follows results filed as active; i = inactive; u = inconclusive; x = no result given; [ ] = remark or other dose. Calls come from the whole dose curve; as a rule, active = well fitted curve in the direction sought with a large enough effect; inconclusive = small, poorly fitted or top-dose-only effect, or another doubt; inactive = no such curve, though single readings can be large; an effect the other way counts as inactive or inconclusive. Potency is the fitted concentration of half-maximal effect.

SMILES	HT1080 IDH1KD tx	HT1080-NT tox	MCF10A rereplic	KB-V1 MDR tox	KB-3-1 tox	SW480 rerep
CCc1ccc(CNC(=O)c2cnc(N3CCCCC3)c3ccccc23)cc1	x	x	x	u	i	x
Nc1ccc2c(c1)C(=O)N(c1ccc3ccccc3c1)C2=O	x	x	x	i	i	x
Nc1ccccc1C(=O)NN=Cc1cccnc1	5%	7%	x	i	i	x
O=C(Nc1ccccc1)c1ccccc1NS(=O)(=O)c1ccc(Cl)s1	u	u	10%	4.1µM*	5.2µM*	1%
CCN(CC)CCN(C(=O)c1ccco1)c1nc2ccc(Br)cc2s1	x	x	x	u	i	x
NC(=S)NNC(=O)[C@@H]1CCCC[C@@H]1C(=O)O	-3%	13%	-8%	i	i	0.52µM*
Brc1ccc(CNc2ccc3ncccc3c2)cc1	-10%	-10%	15µM*	u	u	-5%
CCSc1nnc2n1C(C)(C)Cc1ccccc1-2	-1%	2%	-1%	i	i	u
Cc1cc(NC(=O)c2ccc3sc([C@@H]4O[C@H](CO)[C@H](O)[C@H](O)[C@H]4O)nc3c2)no1	-2%	14%	x	i	i	x
CN(c1ccccc1)S(=O)(=O)c1cccc(C(=O)NC2CCCCC2)c1	7%	4%	u	15µM*	i	-2%
CCOC(=O)c1c(-c2ccc(OC)c(OC)c2)csc1NC(=O)c1ccc(F)cc1	x	x	x	i	i	x
CC(=O)Nc1ccc(NC(=O)C2Cc3c(-c4cccc(NC(C)=O)c4)ccnc3O2)cc1 (centres undefined)	23%	0%	x	i	i	x
CN(C)c1nc(OCCNC(=O)COc2ccccc2Cl)nc(N(C)C)n1	15%	23%	u	1.6µM*	i	-1%
COC(=O)c1cccc(Nc2nc3ccccc3nc2C)c1	u	-26%	u	i	i	1%
O=C(CSc1nnnn1-c1ccc2c(c1)OCO2)NCc1ccccc1	13µM*	u	26%	12µM*	7.3µM*	16µM*
COc1ccc(C(C(=O)NC2CCCC2)N(C(=O)c2snc(-c3ccc(F)cc3)c2N)c2cccc(F)c2)cc1 (centres undefined)	0%	-2%	u	i	i	21µM*
COC(=O)c1c(NC(=O)c2nc(SCc3ccccc3C)ncc2Cl)sc2c1CCCC2	x	x	x	i	i	x
COc1ccc(Cc2nnc(NC(=O)c3ccc(OC)c(OC)c3)s2)cc1	-13%	-13%	3.7µM*	i	u	u
CCS(=O)(=O)NCCc1cc2cc(C)c(C)cc2[nH]c1=O	13%	13%	-1%	i	i	0%
NC(COCc1ccccc1)c1csc(Nc2ccc(C(=O)c3ccccc3)cc2)n1 (centres undefined)	u	18µM*	x	i	i	x
COc1ccc(CCNC(=O)CSc2nnnn2-c2cccc(C(C)=O)c2)cc1OC	x	x	x	i	u	x
COCc1cc(C)nc(OCC(=O)N/N=C/c2ccc(-c3cc([N+](=O)[O-])ccc3C)o2)c1C#N	-28%	1%	8%	i	i	0%[9.22 µM]
COc1ccc(CCN2C(=O)CC(C(N)=O)SC2=Nc2ccccc2)cc1OC (centres undefined)	-3%	0%	4%	21µM*	i	-2%
Cc1nn2cc(-c3ccc(OC(C)C)cc3)nc2s1	x	x	x	i	i	x
COc1ccc(/C=C/c2ccncc2)cc1OC	6%	14%	4%	i	i	-11%
O=C1OC(Nc2nc(-c3ccc(F)cc3)cs2)c2ccccc21 (centres undefined)	23µM*	u	21µM*	u	i	26µM*
